Parameters in all cases: scale not given: direction of the effect not stated beside the values
In assay [1] the target is Protein translocase subunit SecA (Escherichia coli (strain K12)) (UniProt P10408). Kind of assay: Assay to Identify E. coli SecA ATPase Inhibitors. The assay is classed as functional. To be noted: 30 µM.
For assay [2], the target named is T1, Ubiquitin-activating enzyme e1, putative (Leishmania donovani (strain BPK282A1)) (UniProt E9BSI1).
T1 sequence (whole entry): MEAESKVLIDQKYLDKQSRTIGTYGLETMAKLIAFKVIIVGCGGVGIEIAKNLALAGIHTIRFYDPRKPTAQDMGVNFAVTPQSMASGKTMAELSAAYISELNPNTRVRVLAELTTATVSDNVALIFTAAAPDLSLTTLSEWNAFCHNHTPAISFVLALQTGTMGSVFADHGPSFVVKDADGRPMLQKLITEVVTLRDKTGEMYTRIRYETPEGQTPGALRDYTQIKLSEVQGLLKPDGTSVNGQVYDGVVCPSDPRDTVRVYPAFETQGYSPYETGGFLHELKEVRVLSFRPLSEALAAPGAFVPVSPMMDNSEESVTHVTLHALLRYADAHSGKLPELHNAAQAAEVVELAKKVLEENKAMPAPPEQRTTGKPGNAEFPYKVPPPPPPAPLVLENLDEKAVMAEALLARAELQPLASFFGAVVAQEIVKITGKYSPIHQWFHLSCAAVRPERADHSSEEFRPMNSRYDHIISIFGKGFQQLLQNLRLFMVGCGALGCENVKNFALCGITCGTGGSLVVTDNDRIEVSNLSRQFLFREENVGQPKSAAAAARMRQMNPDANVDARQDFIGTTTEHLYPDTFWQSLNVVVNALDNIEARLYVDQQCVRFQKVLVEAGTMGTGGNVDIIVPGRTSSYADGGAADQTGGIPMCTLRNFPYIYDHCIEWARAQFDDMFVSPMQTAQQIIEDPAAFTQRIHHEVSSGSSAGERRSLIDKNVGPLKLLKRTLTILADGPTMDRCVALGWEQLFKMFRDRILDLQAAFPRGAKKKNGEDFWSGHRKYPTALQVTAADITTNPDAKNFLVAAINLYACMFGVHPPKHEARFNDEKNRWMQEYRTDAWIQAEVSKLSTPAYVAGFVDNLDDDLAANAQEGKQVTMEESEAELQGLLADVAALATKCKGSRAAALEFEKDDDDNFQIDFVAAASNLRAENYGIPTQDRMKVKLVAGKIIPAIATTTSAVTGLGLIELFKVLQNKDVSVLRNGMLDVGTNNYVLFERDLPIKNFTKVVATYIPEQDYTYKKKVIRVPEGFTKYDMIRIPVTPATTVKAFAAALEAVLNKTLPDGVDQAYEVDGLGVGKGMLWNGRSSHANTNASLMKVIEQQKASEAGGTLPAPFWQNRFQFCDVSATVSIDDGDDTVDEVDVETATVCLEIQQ
Kind of assay: Leishmania donovani Ubiquitin Activating Enzyme (LdE1). The assay is classed as functional. To be noted: 30 µM.

In assay [3] the target is AMP-activated protein kinase, AMPK (Homo sapiens) (UniProt P54646+O43741+P54619+Q9UGJ0+Q9Y478+Q13131+Q9UGI9). Kind of assay: AMP-dependent Kinase enzyme assay. An in vitro enzyme assay that detects ADP turnover that is directly proportional to AMPK activity. This uses naive AMPK that is activated during the assay with MK-8722. In kind it is functional. To be noted: 30 µM.

For assay [4], the target named is Sialic acid-binding Ig-like lectin 9 (Homo sapiens) (UniProt Q9Y336). The assay can be described thus: Hs-Siglec9 ALPHAscreen SOP 20170721. To be noted: 10 µM. A general note: Bead proximity is the source of the signal in Alpha formats.
The next assay has as its system Trypanosoma cruzi. Kind of assay: Trypanosoma cruzi phosphomannomutase and mannose-1-phosphate guanylyltransferase assay. In kind it is functional. To be noted: 10 µM.
In assay [5] the target is T2, Arginase-2, mitochondrial (Homo sapiens) (UniProt P78540).
T2 sequence (whole entry): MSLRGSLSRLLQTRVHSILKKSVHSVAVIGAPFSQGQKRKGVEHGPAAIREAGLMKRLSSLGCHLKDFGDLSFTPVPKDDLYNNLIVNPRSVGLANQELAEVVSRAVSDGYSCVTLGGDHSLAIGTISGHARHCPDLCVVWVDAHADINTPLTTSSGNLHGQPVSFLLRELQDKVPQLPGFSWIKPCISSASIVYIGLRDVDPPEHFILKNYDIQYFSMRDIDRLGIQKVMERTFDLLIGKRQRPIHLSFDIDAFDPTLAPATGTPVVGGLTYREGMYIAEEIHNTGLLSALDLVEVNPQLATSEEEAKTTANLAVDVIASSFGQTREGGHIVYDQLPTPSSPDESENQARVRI
Kind of assay: in vitro enzyme assay to detect the production of urea directly proportional to the activity of Arginase II. Further: in the data most compounds retested in dose-response had high values. In kind it is functional. To be noted: 33.3 µM.

The target in assay [6] is T3, Proteasome subunit beta (Trypanosoma cruzi) (UniProt O96673).
T3 sequence (whole entry): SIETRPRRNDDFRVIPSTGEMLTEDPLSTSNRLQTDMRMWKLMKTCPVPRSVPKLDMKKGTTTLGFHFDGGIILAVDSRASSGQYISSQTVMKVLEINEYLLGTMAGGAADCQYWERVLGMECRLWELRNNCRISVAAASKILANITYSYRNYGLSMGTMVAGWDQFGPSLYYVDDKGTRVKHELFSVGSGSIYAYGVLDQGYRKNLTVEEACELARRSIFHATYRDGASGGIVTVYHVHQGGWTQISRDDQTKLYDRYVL
Kind of assay: Trypanosoma cruzi proteasome chymotrypsin-like activity (TcProtChymo) assay. Further: in the data most compounds retested in dose-response had high values. The assay is classed as functional. To be noted: 9.37 µM.

The species named for a further assay is Homo sapiens. The assay can be described thus: To identify inhibition of the IFN signalling (Jak-Stat) pathway via expression of an eGFP reporter gene under the control of an IFN-stimulated response element (ISRE) containing MxA promoter. The assay is classed as functional. To be noted: 30 µM.
Assay [7] addresses T4, Tyrosyl-tRNA synthetase, putative (Trypanosoma cruzi (strain CL Brener)) (UniProt Q4DSP6).
T4 sequence (whole entry): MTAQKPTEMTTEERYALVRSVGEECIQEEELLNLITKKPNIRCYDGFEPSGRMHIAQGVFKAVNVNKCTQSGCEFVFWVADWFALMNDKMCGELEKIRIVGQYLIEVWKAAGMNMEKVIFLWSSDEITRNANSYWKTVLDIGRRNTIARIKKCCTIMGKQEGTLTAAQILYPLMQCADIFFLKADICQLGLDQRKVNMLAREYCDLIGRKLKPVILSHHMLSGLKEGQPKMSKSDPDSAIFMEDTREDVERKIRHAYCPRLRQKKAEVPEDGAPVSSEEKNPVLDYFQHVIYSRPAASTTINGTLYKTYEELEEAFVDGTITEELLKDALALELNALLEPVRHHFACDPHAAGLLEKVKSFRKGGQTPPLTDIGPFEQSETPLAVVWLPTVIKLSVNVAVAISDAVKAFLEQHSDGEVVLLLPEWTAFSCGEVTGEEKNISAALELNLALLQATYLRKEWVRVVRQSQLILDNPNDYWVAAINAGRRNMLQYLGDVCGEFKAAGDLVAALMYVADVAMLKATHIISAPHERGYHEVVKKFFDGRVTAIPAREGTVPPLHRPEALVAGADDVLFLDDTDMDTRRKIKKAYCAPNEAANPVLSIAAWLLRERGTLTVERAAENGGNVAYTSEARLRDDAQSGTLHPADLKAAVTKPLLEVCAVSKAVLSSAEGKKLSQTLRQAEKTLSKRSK
Kind of assay: Trypanosoma cruzi tyrosyl tRNA synthetase (TcYRS) _High Tyrosine SOP. Further: in the data most compounds retested in dose-response had high values. The assay is classed as functional. To be noted: 30 µM.

In assay [8] the target is T4, Tyrosyl-tRNA synthetase, putative (Trypanosoma cruzi (strain CL Brener)). The assay can be described thus: Trypanosoma cruzi tyrosyl tRNA synthetase (TcYRS) SOP. In kind it is functional. To be noted: 30 µM.
The target in assay [9] is Chromo domain-containing protein 1 (Saccharomyces cerevisiae (strain ATCC 204508 / S288c) (Baker's yeast)) (UniProt P32657). The assay can be described thus: ScCHD-1 Enzyme Inhibition Assay. Further: in the data most compounds retested in dose-response had high values. The assay is classed as functional. To be noted: 30 µM.

For some of these results: Potency and affinity values are given separately.

Chromo domain-containing protein 1 (Saccharomyces cerevisiae (strain ATCC 204508 / S288c) (Baker's yeast)), sequence (P32657 whole entry, the tested form may be a part): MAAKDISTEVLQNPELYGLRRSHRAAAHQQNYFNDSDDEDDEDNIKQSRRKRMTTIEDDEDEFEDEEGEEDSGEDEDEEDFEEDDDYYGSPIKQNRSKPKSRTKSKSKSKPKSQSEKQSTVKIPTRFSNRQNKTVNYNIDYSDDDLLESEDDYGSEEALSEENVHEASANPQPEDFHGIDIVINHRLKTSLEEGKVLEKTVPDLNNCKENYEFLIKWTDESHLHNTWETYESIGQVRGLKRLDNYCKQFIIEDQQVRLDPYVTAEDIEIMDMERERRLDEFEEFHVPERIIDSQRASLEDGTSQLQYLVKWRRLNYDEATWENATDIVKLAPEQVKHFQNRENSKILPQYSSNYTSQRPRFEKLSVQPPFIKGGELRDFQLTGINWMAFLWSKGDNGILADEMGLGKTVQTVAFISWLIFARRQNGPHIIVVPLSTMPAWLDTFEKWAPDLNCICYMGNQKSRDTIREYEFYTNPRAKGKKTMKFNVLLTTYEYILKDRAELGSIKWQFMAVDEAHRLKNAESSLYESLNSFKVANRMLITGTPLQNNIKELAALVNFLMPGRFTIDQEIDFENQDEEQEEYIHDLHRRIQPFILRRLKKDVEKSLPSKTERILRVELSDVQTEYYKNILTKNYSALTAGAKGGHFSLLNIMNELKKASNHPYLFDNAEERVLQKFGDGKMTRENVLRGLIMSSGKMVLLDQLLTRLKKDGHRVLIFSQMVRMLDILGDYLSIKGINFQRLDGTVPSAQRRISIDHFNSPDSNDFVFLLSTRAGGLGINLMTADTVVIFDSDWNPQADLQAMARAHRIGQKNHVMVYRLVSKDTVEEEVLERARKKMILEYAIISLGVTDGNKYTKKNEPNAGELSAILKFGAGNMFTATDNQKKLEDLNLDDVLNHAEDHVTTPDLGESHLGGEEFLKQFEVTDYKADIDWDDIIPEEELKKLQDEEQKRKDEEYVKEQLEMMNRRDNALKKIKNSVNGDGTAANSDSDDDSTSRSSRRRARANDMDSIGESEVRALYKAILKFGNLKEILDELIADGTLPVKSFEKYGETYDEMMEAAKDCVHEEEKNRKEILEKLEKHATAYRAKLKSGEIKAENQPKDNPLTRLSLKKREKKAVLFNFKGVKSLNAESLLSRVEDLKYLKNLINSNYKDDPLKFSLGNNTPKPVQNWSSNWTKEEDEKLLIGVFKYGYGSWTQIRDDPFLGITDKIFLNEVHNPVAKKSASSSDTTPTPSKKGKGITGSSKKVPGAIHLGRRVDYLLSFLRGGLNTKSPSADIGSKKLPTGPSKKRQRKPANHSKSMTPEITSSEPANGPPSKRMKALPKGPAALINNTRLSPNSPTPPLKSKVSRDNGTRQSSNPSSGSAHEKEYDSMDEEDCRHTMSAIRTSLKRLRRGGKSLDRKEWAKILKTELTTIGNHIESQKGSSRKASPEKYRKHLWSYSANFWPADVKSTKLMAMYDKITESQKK
Sialic acid-binding Ig-like lectin 9 (Homo sapiens), sequence (Q9Y336 whole entry): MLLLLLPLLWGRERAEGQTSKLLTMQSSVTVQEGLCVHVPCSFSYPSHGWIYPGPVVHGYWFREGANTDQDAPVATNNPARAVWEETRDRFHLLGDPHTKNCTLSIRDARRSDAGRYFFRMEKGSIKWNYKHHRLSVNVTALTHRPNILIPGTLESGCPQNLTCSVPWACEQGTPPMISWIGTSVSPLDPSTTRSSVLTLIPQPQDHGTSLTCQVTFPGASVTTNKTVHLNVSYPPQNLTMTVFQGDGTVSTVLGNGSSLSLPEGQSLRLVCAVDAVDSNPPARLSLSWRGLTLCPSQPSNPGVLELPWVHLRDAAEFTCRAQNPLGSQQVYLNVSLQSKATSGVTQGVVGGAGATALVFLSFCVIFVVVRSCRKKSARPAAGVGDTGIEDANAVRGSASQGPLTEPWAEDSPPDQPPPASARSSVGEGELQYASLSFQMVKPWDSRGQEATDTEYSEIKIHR
Protein translocase subunit SecA (Escherichia coli (strain K12)), sequence (P10408 whole entry): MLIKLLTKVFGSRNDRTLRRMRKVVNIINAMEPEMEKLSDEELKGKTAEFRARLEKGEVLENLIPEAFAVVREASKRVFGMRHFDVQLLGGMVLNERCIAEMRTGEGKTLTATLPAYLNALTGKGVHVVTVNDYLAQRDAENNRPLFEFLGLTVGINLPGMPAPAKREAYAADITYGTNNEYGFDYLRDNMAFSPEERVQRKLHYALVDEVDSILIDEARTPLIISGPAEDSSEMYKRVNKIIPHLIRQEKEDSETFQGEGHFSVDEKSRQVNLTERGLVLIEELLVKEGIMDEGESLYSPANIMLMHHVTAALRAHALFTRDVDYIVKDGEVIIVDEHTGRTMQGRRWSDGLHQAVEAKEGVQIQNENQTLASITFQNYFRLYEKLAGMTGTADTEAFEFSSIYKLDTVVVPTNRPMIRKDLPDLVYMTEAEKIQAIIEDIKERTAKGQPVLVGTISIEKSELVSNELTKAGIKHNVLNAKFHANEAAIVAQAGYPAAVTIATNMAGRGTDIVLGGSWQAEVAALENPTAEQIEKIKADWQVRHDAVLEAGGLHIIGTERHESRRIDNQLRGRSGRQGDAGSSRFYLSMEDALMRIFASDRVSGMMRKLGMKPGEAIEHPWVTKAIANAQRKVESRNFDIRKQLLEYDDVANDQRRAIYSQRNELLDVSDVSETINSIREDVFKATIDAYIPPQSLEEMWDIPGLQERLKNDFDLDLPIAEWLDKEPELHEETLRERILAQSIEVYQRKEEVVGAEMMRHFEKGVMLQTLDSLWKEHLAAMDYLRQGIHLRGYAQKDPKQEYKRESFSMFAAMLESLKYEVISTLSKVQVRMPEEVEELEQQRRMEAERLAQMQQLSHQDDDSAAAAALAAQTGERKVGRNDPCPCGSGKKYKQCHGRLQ

As for `CC(C(=O)NCCCN1CCCCCC1=O)n1cncn1` (stereo not drawn), the Percent Effect in [1] is -2.32%; in assay [2], 21.1%; in assay [3] it was -0.014%; in assay [4] it was -11.5%; in the assay on Trypanosoma cruzi it was -1.4%; in assay [5] it was -5.04%. The Percent Effect in [6] was 8.04%; in the assay listed under Homo sapiens, 2.75%; in [7], 5.42%; in [8] it was 13.6%; in assay [9] it was -7.45%.
As for `N#Cc1c(F)cccc1N1CCN(S(=O)(=O)c2cccs2)CC1`, the Percent Effect was -2.74% in [1]; -8.22% in [2]; 3.3% in [3]; 3.95% in assay [4]; 3.33% in the assay with Trypanosoma cruzi; 13.2% in [5]. Moreover, the Percent Effect in [6] is 8.16%; in the assay filed under Homo sapiens, 55.5%; in assay [7], -38.7%; in assay [8], -52.5%; in assay [9] it was 48.5%.
Consider `O=C(NCCO)C1(Cc2cc(-c3ccc(F)cc3F)no2)CCOCC1`, for which the Percent Effect in assay [1] is -2.99%; in assay [2], 12.2%; in assay [3] it was 14.6%; in [4], -1.56%; with Trypanosoma cruzi, 0.988%; in assay [5] it was 1.16%. Further, the Percent Effect in [6] was 15.8%; in the assay listed under Homo sapiens it was 23.3%; in assay [7], 0%; in [8], 6.49%; in [9] it was -16.7%.
For `Cc1n[nH]c(C)c1NC(=O)CN1CCOC(Cn2cccn2)C1` (stereo not drawn), the Percent Effect is -4.71% in [1]; 2.6% in assay [2]; 7.29% in assay [3]; -4.25% in assay [4]; 6.95% in the assay with Trypanosoma cruzi; -4% in [5]. The Percent Effect was 8.16% in assay [6]; 10.5% in the assay listed under Homo sapiens; 3.81% in assay [7]; 9.41% in [8]; -16.3% in assay [9].
For the compound `Cc1noc(C)c1CNC(=O)N1CCN(Cc2cscn2)CC1`, the Percent Effect was -5.7% in [1]; 15.8% in assay [2]; -5.03% in assay [3]; 9.82% in [4]; 5.45% in the assay on Trypanosoma cruzi; 0.766% in assay [5]. Further, the Percent Effect was 3.51% in [6]; -2.83% in the assay filed under Homo sapiens; 6.37% in [7]; 17.1% in assay [8]; -14.9% in [9].
On to `Cc1ncsc1C(=O)NC1CCN(Cc2ccc(C#N)cc2)CC1`, for which the Percent Effect in assay [1] is -4.4%; in [2], 18.2%; in [3], 0.609%; in assay [4], 12.4%; in the assay with Trypanosoma cruzi it was 1.12%; in assay [5], -2.49%. Also, the Percent Effect in assay [6] was 5.74%; in the assay filed under Homo sapiens, 32.5%; in assay [7], 3.88%; in assay [8], 12.2%; in [9] it was -7.46%.
With `CC(NC(=O)CCc1cccs1)c1nnc2n1CCC2` (stereo not drawn), the Percent Effect in assay [1] is -4.31%; in assay [2], 2.7%; in assay [3] it was -7.36%; in [4] it was 7.21%; with Trypanosoma cruzi it was 1.95%; in [5], -0.554%. Moreover, the Percent Effect in assay [6] was 7.18%; in the assay listed under Homo sapiens, -0.332%; in assay [7], 5.94%; in [8], 18.3%; in assay [9] it was 1.69%.
Take `Cc1cc(CN2CCN(CCOc3cccc(C#N)c3)CC2)no1`: the Percent Effect in assay [1] was -2.32%; in assay [2], 15.8%; in assay [3], -0.384%; in [4] it was -11.5%; in the assay with Trypanosoma cruzi it was -1.4%; in assay [5], 1.44%. The Percent Effect in assay [6] is 10.6%; in the assay filed under Homo sapiens, 3.18%; in assay [7], 5.42%; in assay [8] it was 23.5%; in assay [9] it was -5.93%.

The values above are taken from ChEMBL document CHEMBL3988442, “University of Dundee, Small-Polar-MMV Screening Library” (2021).
